# Rows were chosen to be rich in hits. Some 4.1% of all compounds tested hit in one or more screens of this group.
# MEKK2mut PB1 HTS = MEK5 binding signal on mutant MEKK2 PB1, primary screen, biochemical, multiplex bead flow cytometry, Alexa488-MEK5; Alexa488-MEK5 binding to MEKK2 mutant; percent response, % at 10 µM; hit rate 0.35% among 290,000; AID 1530, 2009; in the data active = percent response above about 24%, passing the limit was not always enough
# CHT PAM = CHT positive allosteric modulators, primary screen, cell-based, membrane potential dye, choline EC20; High affinity choline transporter 1 (Homo sapiens), Q9GZV3; CHT-expressing cells; stronger effect = higher value; LV-AA mutant CHT in HEK293 cells; B-score at 10 µM; hit rate 0.49% among 310,000; AID 488977, 2010;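 active = initial fluorescence not abnormally high and integrated response B-score, plate-corrected, over 3 SD above library mean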
# CHT inh = inhibitors of human choline transporter CHT; High affinity choline transporter 1 (Homo sapiens), Q9GZV3; CHT-expressing cells, membrane potential dye, choline response; stronger effect = lower value; B-score at 10 µM; hit rate 0.86% among 310,000;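 active = B-score over 3 SD under the library average, and starting fluorescence ratio not unusually high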;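 note: choline stimulus applied at its EC90 after an EC20 pre-addition; B-score computed on integrated fluorescence ratio after choline addition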
# MEKK2 WT-MEK5 = modulators of MEK5 binding to wildtype MEKK2, primary screen, biochemical, multiplex bead flow cytometry, Alexa488-MEK5. hit rate 1.1% among 290,000. binding response (% of control), % at 10 µM. AID 1531, 2009. Mitogen-activated protein kinase kinase kinase 2 (Homo sapiens), Q9Y2U5. Alexa488-MEK5 binding to MEKK2 WT; actives lie on both sides; in the data active = binding response below about 67% or above about 130%
# MEKK3 PB1 HTS = modulators of MEKK3-MEK5 PB1 binding, primary screen, biochemical, wildtype MEKK3, multiplex bead flow cytometry, Alexa488-MEK5; Mitogen-activated protein kinase kinase kinase 3 (Homo sapiens), Q99759; bead-based flow cytometry, Alexa488-MEK5 binding to MEKK3; actives lie on both sides; 0 = blocked by unlabeled MEK5, 100 = vehicle; binding response (% of control), % at 10 µM; hit rate 1.4% among 290,000; AID 1529, 2009;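 active = binding response more than 3 SD above or below the average of its plate-row segment, actives on both sides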;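 note: Alexa488 bead fluorescence after subtracting the streptavidin-only scavenger bead signal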
# Target sequence (Q99759 whole entry, looked up): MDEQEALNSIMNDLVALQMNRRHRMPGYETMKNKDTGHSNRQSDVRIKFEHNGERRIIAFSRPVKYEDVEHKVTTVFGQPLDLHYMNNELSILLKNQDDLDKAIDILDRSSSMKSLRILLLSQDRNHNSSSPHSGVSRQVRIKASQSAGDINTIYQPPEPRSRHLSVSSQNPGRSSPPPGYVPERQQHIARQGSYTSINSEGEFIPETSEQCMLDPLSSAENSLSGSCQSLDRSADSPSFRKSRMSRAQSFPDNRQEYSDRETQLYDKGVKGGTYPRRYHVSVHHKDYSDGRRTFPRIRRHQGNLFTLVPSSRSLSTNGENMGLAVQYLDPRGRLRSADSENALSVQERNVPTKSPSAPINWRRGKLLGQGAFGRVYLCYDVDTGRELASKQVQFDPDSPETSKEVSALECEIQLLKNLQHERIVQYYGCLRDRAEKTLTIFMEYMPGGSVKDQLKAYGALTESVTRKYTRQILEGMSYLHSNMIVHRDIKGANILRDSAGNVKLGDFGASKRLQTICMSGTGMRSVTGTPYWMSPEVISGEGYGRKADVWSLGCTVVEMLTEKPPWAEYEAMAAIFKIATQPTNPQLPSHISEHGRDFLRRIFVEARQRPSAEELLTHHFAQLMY
# SUMO Mot1 rescue = yeast Mot1-301 growth rescue at high temperature, primary screen, SUMOylation pathway inhibitor project, S. cerevisiae, ATP luminescence, 38.5C; S. cerevisiae Mot1-301 growth rescue; percent above DMSO median, 100 means doubled; hit rate 1% among 320,000; growth rescue, % at 18.8 µM;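 active = every valid replicate shows activation above 250% relative to neutral control wells; inactive = the rest, any valid replicate at or below 250%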;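 note: OY570 slx delta 5 strain wells were the positive control but not used for scaling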
# CHT activ conf = CHT activators, confirmation, cell-based, membrane potential dye, duplicate; AID 504833, 2011; hit rate 91% among 2,500; activation, % at 10 µM; shares compounds with CHT PAM; CHT-expressing cells, membrane potential dye fluorescence (FDSS); % of choline EC20–EC90 response window; HEK293 expressing CHT LV-AA mutant; choline added at its EC20;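 active = primary screen active, with duplicate mean activation above negative control mean plus 3 SD, cut at about 11% in these data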
# HEK293 MP dye = membrane potential response in parental HEK293 cells, counter-screen for CHT activator project, cell-based, membrane potential dye; shares compounds with CHT PAM; membrane potential dye fluorescence (FDSS); measured after EC20 choline addition; ratio readout change at 10 µM, hits read low; hit rate 62% among 2,500; AID 623908, 2012;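 active = duplicate-averaged ratio beyond 3 SD from buffer wells, up or down, though filed actives are nearly all decreases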
# Numbers without * were called inactive; i = inactive; . = no result shown.
SMILES,MEKK2mut PB1 HTS,CHT PAM,CHT inh,MEKK2 WT-MEK5,MEKK3 PB1 HTS,SUMO Mot1 rescue,CHT activ conf,HEK293 MP dye
O=C1CN(C(=O)c2ccccc2[N+](=O)[O-])C(c2ccccc2)c2cc(Br)ccc2N1 (configuration not stated),0,6.7*,i,99,101,179,24*,i
CCOC(=O)N1CCN(c2cc(NCCO)c([N+](=O)[O-])c3nonc23)CC1,-2,i,i,100,107,-7,39*,-32*
Cc1cc(C)cc(C(=O)NC(CC(N)=O)c2ccc(NC3CCCC3)c([N+](=O)[O-])c2)c1 (configuration not stated),-5,i,i,98,101,1,.,.
CCCCNC(=O)COC(=O)CCC(=O)c1ccc(F)cc1,-1,i,i,95,96,8,.,.
CCCCCCCCCn1c2c(c(=N)c3c1CCC3)CCC2,4,11*,i,119,96,483*,82*,-61*
c1ccc(CCn2nnnc2CN2CCCc3ccccc32)cc1,1,7.3*,i,101,99,96,8,i
COCCN1Cc2cccc(C(=O)Nc3cccnc3)c2C1=O,.,6.5*,i,.,.,62,40*,-41*
CCC1CCCCN1C(=O)COC(=O)CN(C)S(=O)(=O)c1ccc(NC(C)=O)cc1 (configuration not stated),.,i,i,.,.,-9,.,.
CCC(=O)N(CCC(c1ccc(C)cc1)c1ccco1)Cc1ccco1 (configuration not stated),3,8.7*,i,96,104,30,40*,i
Clc1cccc(C[n+]2cc(-c3ccccc3)n3c2CCC3)c1,-1,8.8*,i,106,102,3,67*,-43*
CN(CC(=O)O/N=C(\N)c1ccccn1)S(=O)(=O)c1ccc(Br)cc1,4,i,i,100,100,164,.,.
C[n+]1c2n(c3ccccc31)N=C(c1cc(C(C)(C)C)c(O)c(C(C)(C)C)c1)CS2,3,40*,i,124,123,27,66*,-36*
Cc1ccccc1-c1cccc([C@@H]2C[C@H]3CN(Cc4cccnc4)C(=O)[C@]34CCCN24)c1,9,i,i,106,105,7,.,.
CCOC(=O)c1c(C)n(C)c2ccc(OC)c(NC(=O)CCN3CCC(Cc4ccccc4)CC3)c12,10,i,i,106,102,28,7,i
CN(C)S(=O)(=O)N(CC(=O)NCCSCc1ccc(Cl)cc1)c1ccccc1,3,8*,i,104,101,3,1,i
COc1ccc2cc(CCNC(=O)c3ccc(S(=O)(=O)N4CCCC4)cc3)c(=O)[nH]c2c1,7,i,i,105,99,2,.,.
O=C(Oc1ccccc1N1C(=O)C2CCCCC2C1=O)c1ccccc1 (configuration not stated),.,i,i,.,.,-18,.,.
Cc1ccc(-c2c[n+](Cc3cccc(Cl)c3)c3n2CCC3)cc1,11,8*,i,110,107,-1,56*,-40*
Cc1nc(NC2=NCN(CCCN3CCOCC3)CN2)nc2c(C)cccc12,.,i,i,.,.,.,48*,-56*
CCc1ccc(OCC(=O)N/N=C/c2cc([N+](=O)[O-])ccc2N2CCOCC2)cc1,2,i,i,96,100,0,23*,i
[O-]/C(=C(\C(=S)NCCN1CCOCC1)[n+]1ccccc1)c1ccc(Cl)s1,-2,i,i,93,94,9,.,.
Cc1cc(-c2nnc(SCCC(=O)Nc3ccccc3)o2)no1,-3,i,i,100,99,12,.,.
CCCCCCn1c2c(c(=N)c3c1CCC3)CCC2,-2,8.2*,i,98,98,12,72*,-44*
CC(=O)Nc1cccc(NC(=O)c2ccc(Br)cc2)c1,-1,i,i,100,98,-8,.,.
COc1cc2nc(N(CCCN(C)C)C(=O)c3ccc(S(=O)(=O)N4CCc5ccccc54)cc3)sc2cc1OC,.,i,i,.,.,-9,.,.
SMILES,MEKK2mut PB1 HTS,CHT PAM,CHT inh,MEKK2 WT-MEK5,MEKK3 PB1 HTS,SUMO Mot1 rescue,CHT activ conf,HEK293 MP dye
CC(Nc1ccnc2cc(Cl)ccc12)c1ccc(S(N)(=O)=O)cc1 (configuration not stated),11,i,i,105,100,-8,35*,-46*
Cc1ccc(NC(=O)NC(=O)CN2CCCC2c2ccc3c(c2)OCCO3)cc1C (configuration not stated),.,.,.,.,.,74,.,.
COc1ccccc1N1CCN(C(=O)c2ccc(CN3CCOCC3)cc2)CC1,0,i,i,98,105,22,.,.
CCCn1nc2cc(C(=O)NCCc3ccc(C)cc3)ccc2c1OCC,-4,i,i,96,97,12,.,.
Cc1cc(N2CCOCC2)c2c(N)cc(C)c(C)c2n1,.,i,i,.,.,0,55*,-73*
CCN(C(=O)c1ccc(S(=O)(=O)N2CCC(C)CC2)cc1)C1CCS(=O)(=O)C1 (configuration not stated),.,i,i,.,.,-2,.,.
Cc1oc(C(C)(C)C)cc1C(=O)Nc1cccc(/C=C\C(=O)O)c1,-3,i,i,97,92,6,.,.
CC(Sc1nnc(-c2ccc(Cl)cc2Cl)n1Cc1ccccc1)C(=O)Nc1nccs1 (configuration not stated),7,7.1*,i,107,107,2,35*,i
COc1ccc([N+](=O)[O-])cc1NC(=O)Cc1ccccc1Cl,-2,i,i,97,101,-15,.,.
O=[N+]([O-])c1ccc(Cl)c(C[n+]2cccc3ccccc32)c1,-8,i,i,97,92,257,54*,-46*
O=C(CNC1=NCCC1)c1ccc(Cl)cc1,0,i,i,101,113,43,30*,-25*

# Source: PubChem (several laboratories)
